In assay [1] the target is T1, GST-Nv-NF-kB (Ser allele) (Nematostella vectensis, UniProt A7UNT2 2-411).
T1 sequence: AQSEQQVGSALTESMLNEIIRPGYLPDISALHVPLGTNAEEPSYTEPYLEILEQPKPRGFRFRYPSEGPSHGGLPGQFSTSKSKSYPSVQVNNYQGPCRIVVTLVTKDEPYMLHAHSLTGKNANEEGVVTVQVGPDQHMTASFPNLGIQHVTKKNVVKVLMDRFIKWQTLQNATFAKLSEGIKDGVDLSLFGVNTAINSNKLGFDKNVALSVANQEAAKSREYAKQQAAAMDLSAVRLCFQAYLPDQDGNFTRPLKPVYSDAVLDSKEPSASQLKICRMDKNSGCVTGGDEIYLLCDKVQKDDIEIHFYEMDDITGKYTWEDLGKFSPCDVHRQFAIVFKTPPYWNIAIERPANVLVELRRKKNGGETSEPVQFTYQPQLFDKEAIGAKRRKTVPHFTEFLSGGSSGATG
Nature of the assay: protein-binding microarray (PBM); PBM: ~300 nM protein, 6 mM HEPES pH 7.8, 80 mM KCl, 0.5 mM EDTA, 0.5 mM EGTA, 6% glycerol, 35 ng/ul poly-dIdC, 1% milk, 1 h, room temperature; Ap Aiptasia and Nv Nematostella (sea anemones) / Co Capsaspora / Aq Amphimedon (sponge) / Dm Drosophila / Hu human; RHD is the Rel homology domain; high values mean tight binding. The conditions noted are these: dsDNA, one strand shown.

The target of another assay is GST-Hu-p50 (Homo sapiens, UniProt P19838 7-356). The assay is described as above. As to conditions: dsDNA, one strand shown.
Chain of GST-Hu-p50 (P19838 7-356): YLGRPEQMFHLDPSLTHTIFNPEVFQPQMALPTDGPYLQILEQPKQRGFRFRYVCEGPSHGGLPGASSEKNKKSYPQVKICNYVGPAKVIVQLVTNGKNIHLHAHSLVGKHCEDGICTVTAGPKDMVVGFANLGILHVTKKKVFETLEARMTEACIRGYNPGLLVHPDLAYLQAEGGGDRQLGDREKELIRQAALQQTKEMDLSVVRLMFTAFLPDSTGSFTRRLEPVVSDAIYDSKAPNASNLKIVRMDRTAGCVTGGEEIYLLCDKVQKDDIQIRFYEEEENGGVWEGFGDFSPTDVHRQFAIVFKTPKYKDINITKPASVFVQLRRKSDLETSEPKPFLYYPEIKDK

On to “CCGATTAACATCAACATGGGAATTGATGTTAATCGGGTCTTGATTCGCTTGACGCTGCTG”, for which the binding signal in assay [1] stood at 1.75 z-score; in the assay with GST-Hu-p50, 1.37 z-score.
The corresponding values for “CCGATTAACATCAGGCAATTCCCTGATGTTAATCGGGTCTTGATTCGCTTGACGCTGCTG” are 3.97 z-score and 3.86 z-score.
Regarding “CCGATTAACATCACGGGAAACTCTGATGTTAATCGGGTCTTGATTCGCTTGACGCTGCTG”, the binding signal in assay [1] turned out to be 3.54 z-score; in the assay with GST-Hu-p50, 2.31 z-score.
The corresponding values for “CCGATTAACATCACGGAAAACCCTGATGTTAATCGGGTCTTGATTCGCTTGACGCTGCTG” are 1.92 z-score and 2.12 z-score.
For the sequence “CCGATTAACATCAGAAATCCCGCTGATGTTAATCGGGTCTTGATTCGCTTGACGCTGCTG”, the binding signal (in assay [1]; with GST-Hu-p50) was 2.45 z-score each time.
In the case of “CCGATTAACATCAGGGAAAACGATGATGTTAATCGGGTCTTGATTCGCTTGACGCTGCTG”, the binding signal in assay [1] stood at 6.01 z-score; in the assay with GST-Hu-p50, 2.13 z-score.
Taken in the same sequence, the figures for “CCGATTAACATCAACTCGGGAAATGATGTTAATCGGGTCTTGATTCGCTTGACGCTGCTG” were 2.66 z-score and 1.46 z-score.
The corresponding values for “CCGATTAACATCACGTAAACCCCTGATGTTAATCGGGTCTTGATTCGCTTGACGCTGCTG” are 2.13 z-score and 3.75 z-score.
The corresponding values for “CCGATTAACATCAGGGGGTGAAATGATGTTAATCGGGTCTTGATTCGCTTGACGCTGCTG” are 4.3 z-score and 4.19 z-score.
Consider “CCGATTAACATCAAATCATCCCCTGATGTTAATCGGGTCTTGATTCGCTTGACGCTGCTG”, for which the figures for the binding signal (in assay [1]; in the assay with GST-Hu-p50) were 6.16 z-score and 4.63 z-score, respectively.
With “CCGATTAACATCAGGAATTCCCATGATGTTAATCGGGTCTTGATTCGCTTGACGCTGCTG”, the binding signal in assay [1] came out at 5.66 z-score; with GST-Hu-p50, 4.39 z-score.
Taken in the same sequence, the figures for “CCGATTAACATCAGAAATTTACCTGATGTTAATCGGGTCTTGATTCGCTTGACGCTGCTG” were 4.13 z-score and 3.29 z-score.
Taken in the same sequence, the figures for “CCGATTAACATCACACACCCCCCTGATGTTAATCGGGTCTTGATTCGCTTGACGCTGCTG” were 3.65 z-score and 3.63 z-score.
As to “CCGATTAACATCAAGGTAATCCCTGATGTTAATCGGGTCTTGATTCGCTTGACGCTGCTG”, the binding signal in assay [1] is 2.34 z-score; in the assay with GST-Hu-p50 it was 1.4 z-score.

Source of the values: article PMC5700166.
